Records with an inconclusive call do not appear. Activity calls are given as the source filed them. Calls come from the whole dose curve; as a rule, active = well fitted activation curve with a large enough effect in the signal ratio in the repeat runs, with a control signal flat (not every such curve was filed as active); inconclusive = weak or mixed curves; inactive = flat fitted curve, though single readings scatter; the % refers to the signal ratio.
Assay: qHTS assay for small molecule activators of the heat shock response signaling pathway (AID 743210)
Conditions: HeLa HSE-bla reporter, beta-lactamase ratio, 5 h; series mostly up to 62.6 µM
Excerpt: U.S. Tox21 Program National Center for Advancing Translational Sciences [NCATS] NIH Chemical Genomics Center [NCGC] U.S. Environmental Protection Agency [EPA] National Institutes of Environmental Health Sciences [NIEHS] National Toxicology Program [NTP] U.S. Food and Drug Administration [FDA] Tox21 Assay Overview: Various chemicals, environmental and physiological stress conditions may lead to the activation of heat shock response/ unfolded protein response (HSR/UPR). There are three heat shock transcription factors (HSFs) (HSF-1, -2, and -4) mediating transcriptional regulation of the human HSR. To identify the compounds that activate HSR signaling, HSE-bla HeLa cell line (Invitrogen, Carlsbad, CA, USA) containing a beta-lactamase reporter gene under the control of the heat shock response elements was used to screen the Tox21 10K compound library.
Tox21 Assay Protocol Summary: The CellSensor HSE-bla HeLa cells (Invitrogen, Carlsbad, CA, USA) were dispensed at 1500 cells/6uL/well into 1536-well black wall/clear bottom plates using a Multidrop combi (Thermo Fisher Scientific, Waltham, MA) dispenser. After the assay plates were incubated at 37 C and 5% CO2 overnight, 23 nL of compounds dissolved in DMSO, positive controls or DMSO only was transferred to the assay plate by a Pintool station (Kalypsys, San Diego, CA). The plates were incubated at 37 C for 5 h. After 1 uL of LiveBLAzerTM B/G FRET substrate was added using a Flying Reagent Dispenser (Beckman Coulter, Indianapolis, IN, USA), the plates were incubated at room temperature for 2.5 h, and fluorescence intensity was measured by an Envision plate reader (PerkinElmer, Shelton, CT).

| SMILES | outcome |
| --- | --- |
| CC(C(O)c1ccccc1)N(C)C/C=C/c1ccccc1 (stereo not given) | inactive |
| COc1cc2c(cc1OC)[C@@]13CCN4CC5=CCO[C@H]6CC(=O)N2[C@H]1[C@H]6[C@H]5C[C@H]43 | inactive |
| CC(CC(C#N)(c1ccccc1)c1ccccc1)N(C)C (stereo not given) | inactive |
| COc1cc(OC)nc(Oc2cccc(Oc3nc(OC)cc(OC)n3)c2C(=O)O)n1 | inactive |
| CCN(CC)c1nc(C)cc(OP(=S)(OC)OC)n1 | inactive |
| CCOP(=O)(N=C1SCCS1)OCC | inactive |
| CC(C)COP(=O)(OCC(C)C)OCC(C)C | inactive |
| Cc1nc(N)nc(N)n1 | inactive |
| C[C@]12CC[C@H]3[C@@H](CCC4=CC(=O)CC[C@@]43C)[C@@H]1CC[C@@H]2C(=O)O | inactive |
| Cc1cc(C)c(C(=O)P(=O)(C(=O)c2c(C)cc(C)cc2C)c2ccccc2)c(C)c1 | inactive |
| O=[N+]([O-])c1cccc2cccnc12 | inactive |
| NC(=O)O | inactive |
| CCSC(=O)N(CC)C1CCCCC1 | inactive |
| N#CCNCC#N | inactive |
| CCCSP(=S)(OCC)Oc1ccc(Cl)cc1Cl (stereo not given) | inactive |
| Clc1cccc(N2CCNCC2)c1 | inactive |
| N#CC(Cl)(Cl)Cl | inactive |
| CCCCc1ccc(O)cc1 | inactive |
| CC1COC2(c3ccccc3Cl)c3cc(Cl)ccc3NC(=O)CN12 (stereo not given) | inactive |
| CCS(=O)(=O)CCSP(=O)(OC)OC | inactive |

| SMILES | outcome |
| --- | --- |
| C[C@@H]1CN(C2CCC(C#N)(c3ccc(F)cc3)CC2)CC[C@]1(C(=O)O)c1ccccc1 (stereo not given in full) | inactive |
| N#CC(CCc1ccc(Cl)cc1)(Cn1cncn1)c1ccccc1 (stereo not given) | inactive |
| CC1=C(C(=O)O)N2C(=O)[C@@H](N)[C@H]2SC1 | inactive |
| OC(c1ccc(F)cc1)(c1cncnc1)c1ccccc1Cl (stereo not given) | inactive |
| CNC(=O)Oc1ccc(N(C)C)c(C)c1 | inactive |
| CCC(=O)C(CCN(C)C)(c1ccccc1)c1ccccc1 | inactive |
| ClCCOCOCCCl | inactive |
| OCCSCSCCO | inactive |
| CCC(Cl)[N+](=O)[O-] (stereo not given) | inactive |
| Cc1ncc2n1-c1ccc(Cl)cc1C(c1ccccc1F)=NC2 | inactive |
| O=[N+]([O-])c1cc(Cl)c(Cl)c(Cl)c1 | inactive |
| CCC(C)n1c(=O)[nH]c(C)c(Br)c1=O (stereo not given) | inactive |
| COc1ncc(F)c2nc(S(=O)(=O)Nc3c(F)cccc3F)nn12 | inactive |
| COc1cc(OC)nc(Sc2cccc(Cl)c2C(=O)O)n1 | inactive |
| CSc1ccc(C(=O)C(C)(C)N2CCOCC2)cc1 | inactive |
| C(CCOCC1CO1)COCC1CO1 (stereo not given) | inactive |
| Cc1cnc[nH]1 | inactive |
| CCCCP(CCCC)CCCC | inactive |
| CCN(CC)CCOC(=O)C(C)(c1ccccc1)c1ccccc1 | inactive |
| O=c1oc2ccccc2c(O)c1C1CCCc2ccccc21 (stereo not given) | inactive |

Reference: PubChem BioAssay (Tox21)
